The structures appear in SMILES notation. Structures can show the parent of a compound that is named as a salt.

Conditions in all cases: treatment time: 24 h
One experiment has as its system HepG2-ACTB-RAB5A. Nature of the experiment: lowest phenotypically active concentration; higher = less potent. The procedure, abridged: (§1)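 Two criteria together defined phenotypic activity: deviation and reproducibility. Deviation meant ≥3 of 4 wells beyond the 95th percentile of Euclidean distances in solvent control wells, and reproducibility meant a median replicate Pearson correlation above the 95th percentile of non-replicates. Wells had been treated for 24 h at 0.3, 1, 3 or 9 µM in fifteen gene-edited A549, HepG2 and WPMY1 reporter lines before live imaging.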

Another experiment relates to HepG2-CANX-COX4. The description is as above. An outline of the steps: as §1
For the next experiment, the system named is HepG2-GM130-SQSTM1. The description is as above. An outline of the steps: as §1
For the next experiment, the system named is HepG2-TUBA1B-RELA. The experiment is described as above. The procedure, abridged: as §1
The test system of experiment [1] is WPMY1-ACTB-RAB5A. The description is as above. An outline of the steps: as §1
In the next experiment the test system is WPMY1-CANX-COX4. Described as above. An outline of the steps:
as §1

The next experiment has as its system WPMY1-GM130-SQSTM1. The description is as above. An outline of the steps: as §1
Another experiment concerns WPMY1-TP53BP1-CLTA. The experiment is described as above. An outline of the steps:
as §1

The test system of the next experiment is WPMY1-TUBA1B-RELA. The experiment is described as above. The procedure, abridged:
as §1

For experiment [2], the system named is WPMY1-ACTB-RAB5A. The experiment can be described thus: phenotypically active (imaging signature differs from DMSO and reproducible) at any of 0.3-9 uM (binary (1 = active, 0 = inactive)); higher = active. The procedure, abridged:
as §1

As to `O=C(Nc1c[nH]nc1-c1nc2cc(CN3CCOCC3)ccc2[nH]1)NC1CC1`, the “lowest phenotypically active concentration” value with HepG2-ACTB-RAB5A, in the experiment on HepG2-CANX-COX4, in the experiment with HepG2-GM130-SQSTM1, in the experiment with HepG2-TUBA1B-RELA, in the experiment on WPMY1-ACTB-RAB5A [1] and with WPMY1-CANX-COX4 was no more than 0.3 µM in each case. Besides, the “lowest phenotypically active concentration” value with WPMY1-GM130-SQSTM1, with WPMY1-TP53BP1-CLTA and in the experiment with WPMY1-TUBA1B-RELA was no more than 0.3 µM throughout. Also, the phenotypically active in the experiment with WPMY1-ACTB-RAB5A [2] is 1 (active).

Turning to `O=C(O)c1ccc(Nc2ncc3c(n2)-c2ccc(Cl)cc2C(c2c(F)cccc2F)=NC3)cc1`, the “lowest phenotypically active concentration” value was no more than 0.3 µM in the experiment with HepG2-ACTB-RAB5A; no more than 0.3 µM in the experiment on HepG2-CANX-COX4; no more than 0.3 µM with HepG2-GM130-SQSTM1; no more than 0.3 µM with HepG2-TUBA1B-RELA; no more than 0.3 µM in the experiment with WPMY1-ACTB-RAB5A [1]; 3 µM with WPMY1-CANX-COX4. Further, the “lowest phenotypically active concentration” value with WPMY1-GM130-SQSTM1 was 9 µM; in the experiment on WPMY1-TP53BP1-CLTA, no more than 0.3 µM; in the experiment on WPMY1-TUBA1B-RELA, no more than 0.3 µM. For the same compound, the phenotypically active with WPMY1-ACTB-RAB5A [2] is 1 (active).

For `Nc1ncn([C@@H]2O[C@H](CO)[C@@H](O)[C@H]2O)c(=O)n1` [5-Azacytidine], the “lowest phenotypically active concentration” value is no more than 0.3 µM in the experiment with HepG2-ACTB-RAB5A; no more than 0.3 µM in the experiment with HepG2-CANX-COX4; no more than 0.3 µM in the experiment on HepG2-GM130-SQSTM1; 1 µM in the experiment with HepG2-TUBA1B-RELA; 3 µM with WPMY1-ACTB-RAB5A [1]; 3 µM in the experiment with WPMY1-CANX-COX4. The “lowest phenotypically active concentration” value was 1 µM with WPMY1-GM130-SQSTM1, 3 µM in the experiment with WPMY1-TP53BP1-CLTA and 3 µM with WPMY1-TUBA1B-RELA. For the same compound, the phenotypically active in the experiment with WPMY1-ACTB-RAB5A [2] was 1 (active).

Take `Cc1cc(Nc2cc(C)c(C#N)c(NC(C)CCCC(C)(C)O)n2)n[nH]1` (stereo not given) [TC-A 2317 hydrochloride]: the “lowest phenotypically active concentration” value in the experiment with HepG2-ACTB-RAB5A was 1 µM; in the experiment with HepG2-CANX-COX4 it was 1 µM; in the experiment on HepG2-GM130-SQSTM1 it was no more than 0.3 µM; in the experiment with HepG2-TUBA1B-RELA, no more than 0.3 µM; in the experiment with WPMY1-ACTB-RAB5A [1] it was 1 µM; in the experiment on WPMY1-CANX-COX4 it was 1 µM. Besides, the “lowest phenotypically active concentration” value in the experiment on WPMY1-GM130-SQSTM1 is 1 µM; in the experiment on WPMY1-TP53BP1-CLTA it was no more than 0.3 µM; in the experiment on WPMY1-TUBA1B-RELA, 1 µM. In addition, in the experiment on WPMY1-ACTB-RAB5A [2], the phenotypically active is 1 (active).

Regarding `COCc1c(C(C)C)nc(C(C)C)c(/C=C/[C@@H](O)C[C@@H](O)CC(=O)O)c1-c1ccc(F)cc1` [cerivastatin], the “lowest phenotypically active concentration” value with HepG2-ACTB-RAB5A, with HepG2-CANX-COX4, with HepG2-GM130-SQSTM1, in the experiment with HepG2-TUBA1B-RELA, in the experiment with WPMY1-ACTB-RAB5A [1] and with WPMY1-CANX-COX4 was no more than 0.3 µM in each case. The “lowest phenotypically active concentration” value in the experiment on WPMY1-GM130-SQSTM1, with WPMY1-TP53BP1-CLTA and in the experiment with WPMY1-TUBA1B-RELA was no more than 0.3 µM each time. Besides, the phenotypically active in the experiment with WPMY1-ACTB-RAB5A [2] is 1 (active).

For `C[C@@H](N)[C@H]1CC[C@H](C(=O)Nc2ccncc2)CC1`, the “lowest phenotypically active concentration” value in the experiment with HepG2-ACTB-RAB5A amounted to 3 µM; with HepG2-CANX-COX4 it was 1 µM; in the experiment with HepG2-GM130-SQSTM1, 1 µM; with HepG2-TUBA1B-RELA, 3 µM; in the experiment with WPMY1-ACTB-RAB5A [1] it was 1 µM; in the experiment with WPMY1-CANX-COX4 it was 1 µM. Further, the entries for the “lowest phenotypically active concentration” value in the experiment with WPMY1-GM130-SQSTM1, with WPMY1-TP53BP1-CLTA and in the experiment with WPMY1-TUBA1B-RELA were 1 µM, 9 µM and 1 µM, respectively. Moreover, the phenotypically active in the experiment on WPMY1-ACTB-RAB5A [2] is 1 (active).

`CN1CC[C@H](c2c(O)cc(O)c3c(=O)cc(-c4ccccc4Cl)oc23)[C@H](O)C1` [Flavopiridol hydrochloride]: the “lowest phenotypically active concentration” value with HepG2-ACTB-RAB5A, with HepG2-CANX-COX4, in the experiment on HepG2-GM130-SQSTM1, in the experiment on HepG2-TUBA1B-RELA, in the experiment on WPMY1-ACTB-RAB5A [1] and in the experiment with WPMY1-CANX-COX4 was no more than 0.3 µM in each case. Also, the “lowest phenotypically active concentration” value with WPMY1-GM130-SQSTM1, in the experiment on WPMY1-TP53BP1-CLTA and with WPMY1-TUBA1B-RELA was no more than 0.3 µM throughout. Further, in the experiment with WPMY1-ACTB-RAB5A [2], the phenotypically active was 1 (active).

Consider `CC(C)NCCCn1c(Sc2cc3c(cc2I)OCO3)nc2c(N)ncnc21`, for which the “lowest phenotypically active concentration” value in the experiment with HepG2-ACTB-RAB5A, with HepG2-CANX-COX4, with HepG2-GM130-SQSTM1, with HepG2-TUBA1B-RELA, in the experiment with WPMY1-ACTB-RAB5A [1] and in the experiment on WPMY1-CANX-COX4 was no more than 0.3 µM in each case. For the same compound, the “lowest phenotypically active concentration” value in the experiment with WPMY1-GM130-SQSTM1, in the experiment on WPMY1-TP53BP1-CLTA and with WPMY1-TUBA1B-RELA was no more than 0.3 µM throughout. For the same compound, in the experiment on WPMY1-ACTB-RAB5A [2], the phenotypically active is 1 (active).

`COc1cc2c(NC3CCN(C(C)C)CC3)nc(N3CCC(F)(F)CC3)nc2cc1OCCCN1CCCC1`: the “lowest phenotypically active concentration” value is no more than 0.3 µM in the experiment with HepG2-ACTB-RAB5A; 1 µM with HepG2-CANX-COX4; no more than 0.3 µM with HepG2-GM130-SQSTM1; no more than 0.3 µM with HepG2-TUBA1B-RELA; 1 µM in the experiment with WPMY1-ACTB-RAB5A [1]; 1 µM with WPMY1-CANX-COX4. Moreover, the “lowest phenotypically active concentration” value was no more than 0.3 µM in the experiment on WPMY1-GM130-SQSTM1, 1 µM with WPMY1-TP53BP1-CLTA and 1 µM in the experiment with WPMY1-TUBA1B-RELA. For the same compound, the phenotypically active in the experiment with WPMY1-ACTB-RAB5A [2] is 1 (active).

Consider `COc1c(C)cnc(Cn2cnc3c(Cl)nc(N)nc32)c1C`, for which the “lowest phenotypically active concentration” value in the experiment with HepG2-ACTB-RAB5A, with HepG2-CANX-COX4, in the experiment with HepG2-GM130-SQSTM1, in the experiment with HepG2-TUBA1B-RELA, in the experiment with WPMY1-ACTB-RAB5A [1] and in the experiment with WPMY1-CANX-COX4 was no more than 0.3 µM throughout. Further, the “lowest phenotypically active concentration” value with WPMY1-GM130-SQSTM1, with WPMY1-TP53BP1-CLTA and in the experiment with WPMY1-TUBA1B-RELA was no more than 0.3 µM each time. The phenotypically active in the experiment with WPMY1-ACTB-RAB5A [2] was 1 (active).
